Bioassay records as filed in PubChem.
Shown are actives, neighbours in structure and some others; about 1.3% of the full set was active somewhere.
AmpC inh no detg: qHTS Inhibitors of AmpC Beta-Lactamase (assay without detergent) | actives 0.52% (n = 330,000) | AID 485341, 2010 | AmpC nitrocefin hydrolysis, absorbance 480 nm, 0.0001% Triton | Potency, µM (doses to about 57.1 µM), actives largely listed as inhibitors; further: nearly all actives have a fitted effect of over 20% in size
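AmpC (5.3 nM in the dispensed reagent) in 20 mM phosphate pH 7.0 with 0.01% (detergent screen) or 0.0001% Triton X-100 was preincubated with compounds for 15 min at room temperature. Nitrocefin was then added from an 800 uM solution, and hydrolysis was followed at 480 nm.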
Giardia FBPA inh-1: qHTS Assay for Inhibitors of Fructose-1,6-bisphosphate Aldolase from Giardia Lamblia | A8B2U2 | purified Giardia FBPA | Potency, µM (top dose mostly 59.6 µM), actives largely listed as inhibitors | actives 0.71% (n = 290,000); further: nearly all actives have a fitted effect of over 55% in size
Target sequence (A8B2U2 whole entry, looked up): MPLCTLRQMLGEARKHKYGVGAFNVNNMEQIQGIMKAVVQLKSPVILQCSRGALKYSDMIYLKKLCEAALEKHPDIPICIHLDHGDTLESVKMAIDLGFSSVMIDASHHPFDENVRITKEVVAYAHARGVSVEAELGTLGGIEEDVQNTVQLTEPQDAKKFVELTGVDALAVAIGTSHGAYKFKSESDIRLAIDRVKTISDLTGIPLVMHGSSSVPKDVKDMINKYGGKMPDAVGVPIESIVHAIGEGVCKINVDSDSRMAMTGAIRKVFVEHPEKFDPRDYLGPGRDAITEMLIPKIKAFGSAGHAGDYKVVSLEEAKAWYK
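Giardia FBPA (40 nM reagent) was preincubated 10 min at RT with compound (up to 57.5 uM final), then substrate plus GAPDH/TPI/NAD/arsenate coupling system with diaphorase/resazurin was added; resorufin fluorescence (525/598 nm) was read after 20 min.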
AMA1 RON2 block: qHTS for Inhibitors of AMA1-RON; Towards Development of Antimalarial Drug Lead: Primary Screen. Plasmodium falciparum AMA1 (3D7) - RON2 peptide interaction. AlphaScreen AMA1-biotinylated RON2 peptide binding. Potency, µM (titrated, usually from 58.2 µM), most hits filed as inhibitors. actives 0.2% (n = 360,000); further: nearly all actives have a fitted effect of over 45% in size
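AMA1 (3D7) with his tag at 25 nM final met compounds first, then biotinylated RON2 peptide at 25 nM; detection used donor plus acceptor beads, 10 µg/mL apiece, read by AlphaScreen after 30 min at room temperature.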
LmPK inh: qHTS Assay for Inhibitors of Leishmania Mexicana Pyruvate Kinase (LmPK) | Q27686 | purified LmPK, Kinase-Glo ATP luminescence, 1 h | Potency, µM (titrated, usually from 57.5 µM), hits mostly inhibitors | actives 0.37% (n = 290,000)
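Purified LmPK (0.1 nM) converted ADP (0.1 mM) to ATP with PEP (0.5 mM) in imidazole buffer pH 7.2 with KCl and MgCl2, 1 h at room temperature. ATP was read by Kinase-Glo luminescence; data normalized to uninhibited and no-enzyme controls.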
AmpC inh detg: qHTS Inhibitors of AmpC Beta-Lactamase (assay with detergent) | AmpC hydrolysis of nitrocefin, absorbance 480 nm, 0.01% Triton | Potency, µM (doses to about 114 µM), hits mostly inhibitors | actives 0.041% (n = 370,000) | AID 485294, 2010; further: nearly all actives have a fitted effect of over 25% in size
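AmpC (5.3 nM in the dispensed reagent) in 20 mM phosphate pH 7.0 with 0.01% (detergent screen) or 0.0001% Triton X-100 was preincubated with compounds for 15 min at room temperature. Nitrocefin was then added from an 800 uM solution, and hydrolysis was followed at 480 nm.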
Giardia growth: qHTS Assay for Inhibitors of Fructose-1,6-bisphosphate Aldolase from Giardia Lamblia: Giardia lamblia growth inhibition. Giardia lamblia trophozoite growth inhibition. Potency, µM (series often up to 57.5 µM), hits mostly inhibitors. AID 2785, 2010. actives 5% (n = 1,500). shares compounds with Giardia FBPA inh-1;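 further: trophozoites exposed to compound for 48 h at 37 °C; nearly all actives have a fitted effect of over 70% in size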
Mammalian tox: qHTS Assay for Inhibitors of Fructose-1,6-bisphosphate Aldolase from Giardia Lamblia: Mammalian cellular toxicity. shares compounds with Giardia FBPA inh-1. mammalian cell viability counter-screen, qHTS. Potency, µM (titrated, usually from 57.5 µM), usual class: inhibitors. actives 4% (n = 1,500). AID 2786, 2010;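 further: Chinese hamster ovary cells used as mammalian cytotoxicity surrogate; viability measured as cellular ATP by luminescence; compound exposure lasted 48 h before reading; nearly all actives have a fitted effect of over 60% in size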
Giardia FBPA inh-2: qHTS Assay for Inhibitors of Fructose-1,6-bisphosphate Aldolase from Giardia Lamblia: Primary screen confirmation. actives 5% (n = 1,500). shares compounds with Giardia FBPA inh-1. purified Giardia aldolase enzyme activity, qHTS. Potency, µM (top dose mostly 57.5 µM), hits mostly inhibitors; further: nearly all actives have a fitted effect of over 45% in size
Rabbit FBPA inh: qHTS Assay for Inhibitors of Fructose-1,6-bisphosphate Aldolase from Giardia Lamblia: Rabbit FBPA Selectivity | shares compounds with Giardia FBPA inh-1 | Rabbit muscle FBPA enzyme inhibition, selectivity counter-screen | Potency, µM (titrated, usually from 57.5 µM), hits mostly inhibitors | actives 4% (n = 1,500) | AID 2794, 2010; further: nearly all actives have a fitted effect of over 60% in size
Target sequence (P00883 whole entry, looked up): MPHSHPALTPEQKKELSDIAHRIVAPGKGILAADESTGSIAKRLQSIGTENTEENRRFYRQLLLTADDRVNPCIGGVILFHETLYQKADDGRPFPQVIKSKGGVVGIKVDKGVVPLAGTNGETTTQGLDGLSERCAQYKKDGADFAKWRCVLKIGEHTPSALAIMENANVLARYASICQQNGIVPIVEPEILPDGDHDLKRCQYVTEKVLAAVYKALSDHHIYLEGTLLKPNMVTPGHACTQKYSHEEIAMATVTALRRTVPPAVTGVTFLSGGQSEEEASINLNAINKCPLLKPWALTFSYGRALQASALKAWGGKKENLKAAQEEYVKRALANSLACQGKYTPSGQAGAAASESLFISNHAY
GAPDH counter: qHTS Assay for Inhibitors of Fructose-1,6-bisphosphate Aldolase from Giardia Lamblia: Coupling assay counterscreen confirmation | shares compounds with Giardia FBPA inh-1 | GAPDH coupling enzyme counterscreen, biochemical, qHTS | Potency, µM (series often up to 57.5 µM), hits mostly inhibitors | actives 6% (n = 1,500) | AID 2795, 2010; further: nearly all actives have a fitted effect of over 55% in size
Numbers stand for hits; i = inactive; ? = inconclusive; nt = no result shown; [ ] = another dose, or the depositor's remark. The call rests on the fitted dose curve; in most records, active means well fitted curve in the direction sought with a large enough effect; inconclusive means small, poorly fitted or top-dose-only effect, or another doubt; inactive means no such curve, though single readings can be large; an effect the other way counts as inactive or inconclusive.

SMILES	AmpC inh no detg	Giardia FBPA inh-1	AMA1 RON2 block	LmPK inh	AmpC inh detg	Giardia growth	Mammalian tox	Giardia FBPA inh-2	Rabbit FBPA inh	GAPDH counter
COc1cccc(C(=O)NC(=S)Nc2ccccc2N2CCCCC2)c1	i	16µM	i	i	i	?	i	i	i	i
O=C(CNC1CC1)Nc1cc(C(F)(F)F)ccc1Cl	i	7.9µM	i	i	i	?	i	i	i	i
Nn1c(SCC(=O)Nc2ccccc2C(F)(F)F)nncc1=O	i	20µM	i	i	i	i[10.4 µM]	i	i	i	i
COc1ccc(CN2CCN(CCCc3ccccc3)CC2)c(OC)c1	i	15.8µM	nt	i	i	i	i	i	i	i
O=c1cc(-c2ccccc2)[nH]n1-c1ccccc1	nt	nt	i	nt	nt	nt	nt	nt	nt	nt
Brc1cccc(OCCCCn2cncn2)c1	i	28.2µM	i	i	i	i	i	i	i	i
Cn1c(=O)c2ccccc2n2c(=S)[nH]nc12	i	15.8µM	i	i	i	i	i	i	i	i
N=C1/C(=C\c2ccc(-c3cc(Cl)cc(Cl)c3)o2)C(=O)N=C2SC=C(c3ccccc3)N12	i	i	i	i	i	nt	nt	nt	nt	nt
CCN1CCC2(CC1)N=C(c1ccc(F)cc1)C(=S)N2	i	12.6µM	i	i	i	i	i	i	i	i
CN1CCN(c2ncc3nc(-c4cccc(C#N)c4)c(=O)n(C)c3n2)CC1	nt	i	nt	nt	nt	nt	nt	nt	nt	nt
COc1ccc(/C=C2/SC(=O)N(CCC(=O)Nc3ccc(C)cc3)C2=O)cc1OC	i	i	nt	i	i	nt	nt	nt	nt	nt
CCc1nn(CC(=O)NCc2ccccc2Cl)c(=O)c2cc3ccccc3n12	nt	nt	nt	nt	i	nt	nt	nt	nt	nt
COc1ccc(NC(=O)C2CCN(c3cc(C)nc4c(-c5ccc(Cl)cc5)c(C)nn34)CC2)cc1	nt	nt	nt	nt	i	nt	nt	nt	nt	nt
CC1(C)CC(=O)C=C(C#CC2(O)CCCCC2)C1	nt	nt	i	nt	nt	nt	nt	nt	nt	nt
CC(CNC(=O)Cn1c(-c2cccs2)cc2ccccc21)c1ccccc1 (configuration not stated)	nt	nt	nt	nt	i	nt	nt	nt	nt	nt
CCOC(=O)CSc1ccc(-c2nc3ccccc3[nH]2)cn1	i	i	i	?	i	nt	nt	nt	nt	nt
O=C(CSc1n[nH]c(-c2ccccc2)n1)c1ccc(O)c(O)c1	?	8.91µM	i	i	?	i[10.4 µM]	i	i	i	i
COc1ccc(-c2cn3nc(N4CCCC(C(=O)NCc5ccccc5OC)C4)sc3n2)cc1 (configuration not stated)	nt	nt	nt	nt	i	nt	nt	nt	nt	nt
CCCCNC(=O)c1nc(C2CCN(S(=O)(=O)c3ccc(F)c(F)c3)CC2)oc1-c1ccccc1	nt	nt	i	nt	nt	nt	nt	nt	nt	nt
O=C(NC(=S)Nc1cccc(C(F)(F)F)c1)c1ccc2nonc2c1	i	9.98µM	i	i	i	i[10.4 µM]	i	i	i	i
CO/N=C(/C(=O)N[C@@H]1C(=O)N2C(C(=O)O)=CCS[C@H]12)c1cnc(N)s1	i	15.8µM	nt	i	50.1µM	i	i	i	i	i
Cc1ccc2c(c1)c1c3n2CCN(C(=O)c2cccc(C(F)(F)F)c2)C3CCC1 (configuration not stated)	nt	nt	nt	nt	i	nt	nt	nt	nt	nt
Cn1c(O)c(C(c2ccccn2)c2c(O)n(C)c(=S)[nH]c2=O)c(=O)[nH]c1=S	i	17.7µM	i	i	i	i	i	i	i	i
COCC(=O)N/N=C/c1c(C)[nH]n(-c2ccccc2)c1=O	i	7.06µM	i	i	i	i	i	i	i	i
COc1cccc(COCC(O)Cn2cnc3cc(C)c(C)cc32)c1 (configuration not stated)	i	19.9µM	i	i	i	i[10.4 µM]	i	i	i	i
SMILES	AmpC inh no detg	Giardia FBPA inh-1	AMA1 RON2 block	LmPK inh	AmpC inh detg	Giardia growth	Mammalian tox	Giardia FBPA inh-2	Rabbit FBPA inh	GAPDH counter
Cc1cc(NC(=O)CSc2nnc(C3COc4ccccc4O3)n2N)no1 (configuration not stated)	i	20µM	i	i	i	i	i	i	i	i
COC(=O)c1sc(NC(=O)c2ccco2)nc1C	i	i	i	i	?	nt	nt	nt	nt	nt
Cc1ccc(C(=O)c2oc3ccccc3c2NC(=O)C(C)Oc2ccccc2Cl)cc1 (configuration not stated)	nt	nt	nt	nt	i	nt	nt	nt	nt	nt
O=C(NCCCNCCCNC(=O)c1ccc(/C=N/O)nc1)c1ccc(/C=N/O)nc1	i	3.97µM	i	i	i	i	i	i	i	i
COC(=O)C1=C(C)N(Cc2ccc(C)cc2)C(=O)/C1=C\c1ccc(O)c(OC)c1	i	i	?	i	?	nt	nt	nt	nt	nt
Cc1nc(SCC(=O)c2ccc(F)cc2)n[nH]1	i	28.2µM	i	i	?	i[10.4 µM]	i	i	i	i
Cc1ccc(-c2n[nH]c(=S)n2/N=C/c2c(C)[nH]n(-c3ccccc3)c2=O)cc1	i	9.98µM	i	i[11.5 µM]	i	i	i	?	i	i
Cc1ccc2nc(-c3ccc(SCC(=O)Nc4ccc5c(c4)OCCO5)nc3)[nH]c2c1	i	i	i	i	?	nt	nt	nt	nt	nt
NS(=O)(=O)c1ccc(NC(=S)NC2CCCCC2)cc1	i	10µM	i	i	i	i	?	40µM	?	40µM
COc1ccc(-c2nn(CCC(=O)O)cc2/C=N/NC(N)=S)cc1	i	15.8µM	i	i	i	i[10.4 µM]	i	i	i	i
C=CCNC(=S)N/N=C1\CCS(=O)(=O)c2ccccc21	i	7.08µM	i	i	i	i	i	i	i	i
COc1ccc(C2=Nn3c(nnc3-c3ccc(OC)c(OC)c3)SC2)cc1	nt	i	nt	nt	nt	nt	nt	nt	nt	nt
COc1ccc(CN2CCN(Cc3ccccc3C(F)(F)F)CC2)c(OC)c1	i	12.6µM	?	i	i	?	i	i	i	i
COc1cccc(Nc2nc(C(N)Cc3ccccc3)cs2)n1 (configuration not stated)	nt	nt	i	nt	nt	nt	nt	nt	nt	nt
O=C1ON=C(c2ccccc2)/C1=C/c1ccc(O)c(O)c1	i	4µM	i	?	i	?	i	i	i	i
S=C(Nc1ccccc1)Nn1cnnc1	i	12.6µM	i	i	i	?	i	i	i	i
